Data: PubChem BioAssay
The source made the active and inactive calls. Unless noted, no rule for the calls is given here.

Key:
[1] = tested on: Wnt5a (protein binding on small-molecule microarray); assay: Wnt5a binders on small-molecule microarray, primary screen, biophysical, 635/667 nm fluorescence (AID 1142); details: 635 nm fluorescence, higher = more signal;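 also: fluorescence read at 667 nm with signal to noise per printed feature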
[2] = cell viability in Huh7 cells, primary screen, cytotoxicity control for HCV replication inhibitor project, CellTiter-Glo luminescence, basal, 48 h (AID 1143); details: Huh7 HCV replicon, higher = more signal, called active from +8 up or from −8 down;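 also: Huh7 hepatoma cells carrying a hepatitis C replication reporter with no stimulus; test concentration not given here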
[3] = P. aeruginosa biofilm formation inhibitors, primary screen, PAO1 strain, BacTiter-Glo luminescence, LB-PBS (AID 1144); details: 12 h, higher = more signal
[4] = CREB reporter modulators without forskolin, primary screen, cell-based, PC12, CRE-LacZ reporter, unstimulated (AID 1145); details: no forskolin, luminescence, 4.5 h, higher = more signal, called active from +8 up or from −8 down
[5] = CREB reporter modulators under forskolin, primary screen, cell-based, PC12, CRE-LacZ reporter, forskolin-stimulated (AID 1146); details: luminescence, 4.5 h, higher = more signal, called active from +8 up or from −8 down;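 also: PC12 cells with 6xCRE LacZ reporter stimulated by forskolin 10 µM; beta-galactosidase reporter signal reflecting CREB driven transcription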
[6] = biological target: Streptavidin (Streptomyces avidinii) (UniProt P22629); assay: streptavidin binders on small-molecule microarray, primary screen, artefact control for SMM compound annotation, biophysical, 635/667 nm fluorescence (AID 1147); details: streptavidin binding, higher = more signal;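 also: signal reflects streptavidin binding to arrayed compounds as a control protein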
Chain of Streptavidin (Streptomyces avidinii) (P22629 whole entry, looked up): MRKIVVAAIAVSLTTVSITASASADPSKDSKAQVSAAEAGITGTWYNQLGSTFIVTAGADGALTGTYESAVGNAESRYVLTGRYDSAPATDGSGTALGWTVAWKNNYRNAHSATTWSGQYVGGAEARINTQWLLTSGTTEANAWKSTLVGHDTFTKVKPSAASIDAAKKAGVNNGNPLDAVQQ

[7] = small-molecule binders of probe aInhba, primary screen, biochemical, small-molecule microarray, 635/667 nm fluorescence (AID 1148); details: higher = more signal;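 also: score merges 667nm spot fluorescence with signal-to-noise for antibody binding to printed compounds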
Torsin-1A (Homo sapiens) [8] = biological target: Torsin-1A (Homo sapiens) (UniProt O14656); assay: torsin A binders from cell lysate, primary screen, small-molecule microarray, wild-type, 635/667 nm (AID 1149); details: COS7 hTOR1A-WT lysate, 635 nm fluorescence, higher = more signal
Chain of Torsin-1A (Homo sapiens) (O14656 whole entry, looked up): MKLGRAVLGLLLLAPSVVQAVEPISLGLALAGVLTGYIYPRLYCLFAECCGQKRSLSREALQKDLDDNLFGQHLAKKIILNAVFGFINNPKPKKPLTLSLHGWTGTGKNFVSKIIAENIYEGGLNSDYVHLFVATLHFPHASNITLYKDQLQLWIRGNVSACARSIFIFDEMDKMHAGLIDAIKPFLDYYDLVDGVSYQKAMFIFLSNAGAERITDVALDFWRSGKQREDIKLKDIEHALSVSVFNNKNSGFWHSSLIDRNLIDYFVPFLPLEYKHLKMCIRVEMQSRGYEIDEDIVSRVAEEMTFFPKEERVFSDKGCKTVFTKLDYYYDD

Torsin-1A (Homo sapiens) [9] = biological target: Torsin-1A (Homo sapiens) (UniProt O14656); assay: small-molecule binders of mutant TOR1A in lysate, primary screen, cell lysate, small-molecule microarray, COS7 lysate, 635/667 nm fluorescence (AID 1150); details: COS7 hTOR1A mutant lysate, 635 nm fluorescence, higher = more signal;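 also: score pools 667 nm emission and signal to noise measuring lysate protein binding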
[10] = tested on: Sonic hedgehog protein (Shh); assay: small-molecule binders of Shh protein, primary screen, biochemical, small-molecule microarray, 635/667 nm fluorescence (AID 1151); details: small-molecule microarray binding, 635 nm fluorescence; higher = more signal;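 also: Shh protein binding to compounds spotted on small-molecule microarray slides; score combines spot fluorescence intensity with signal-to-noise across triplicate slides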
[11] = E. coli DRC41 culture turbidity changes, primary screen, E. coli filamentation inducer project, strain DRC41, OD650, 48 h (AID 1152);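 also: E. coli MC1000 strain DRC41 lacking acrAB efflux pump and sulA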; details: E. coli DRC41 (acrAB sulA), higher = more signal, called active from +8 up or from −8 down
[12] = small-molecule binders of probe aLefty1, primary screen, biochemical, small-molecule microarray, 635/667 nm fluorescence (AID 1153); details: higher = more signal;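 also: score merges spot fluorescence with signal-to-noise ratio from the scanned slide images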
[13] = PSAC antagonists in infected red cells, primary screen, cell-based, P. falciparum Indochina, OD700, 1 h (AID 1154); details: P. falciparum Indochina infected RBC osmotic lysis, higher = more signal, called active from +8 up or from −8 down
[14] = PSAC antagonists in infected red cells, primary screen, cell-based, P. falciparum Indochina, OD700, 2 h (AID 1155);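 also: lysis reports solute entry through the parasite surface anion channel PSAC; channel blockers reduce lysis of infected cells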; details: P. falciparum Indochina infected erythrocytes, osmotic lysis OD700; higher = more signal, called active from +8 up or from −8 down
[15] = osmotic lysis modulators in infected erythrocytes, primary screen, PSAC antagonist project, cell-based, P. falciparum Indochina, OD700, 3 h (AID 1156); details: higher = more signal, called active from +8 up or from −8 down
[16] = PSAC antagonists in infected red cells, primary screen, cell-based, P. falciparum Indochina, OD700, 18 h (AID 1157); details: P. falciparum Indochina infected erythrocytes, osmotic lysis OD700, 18 h; higher = more signal, called active from +8 up or from −8 down
[17] = modulators of S6 phosphorylation in cells, primary screen, cell-based, A549, cytoblot, luminescence, serum-stimulated (AID 1158); details: A549 phospho-S6 cytoblot, 5 h, higher = more signal;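 also: serum-stimulated A549 lung adenocarcinoma cells; signal is phosphorylated S6 detected by cytoblot immunostaining with HRP secondary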
[18] = biological target: NADPH oxidase 2 (Homo sapiens) (UniProt P04839); assay: NOX2-dependent H2O2 signal modulators, primary screen, NOX inhibitor project, cell-based, HEK293-NOX2, PMA-stimulated, Amplex Red fluorescence (AID 1159); details: 45 min, higher = more signal, called active from +8 up or from −8 down; also: test concentration not given here
Chain of NADPH oxidase 2 (Homo sapiens) (P04839 whole entry, looked up): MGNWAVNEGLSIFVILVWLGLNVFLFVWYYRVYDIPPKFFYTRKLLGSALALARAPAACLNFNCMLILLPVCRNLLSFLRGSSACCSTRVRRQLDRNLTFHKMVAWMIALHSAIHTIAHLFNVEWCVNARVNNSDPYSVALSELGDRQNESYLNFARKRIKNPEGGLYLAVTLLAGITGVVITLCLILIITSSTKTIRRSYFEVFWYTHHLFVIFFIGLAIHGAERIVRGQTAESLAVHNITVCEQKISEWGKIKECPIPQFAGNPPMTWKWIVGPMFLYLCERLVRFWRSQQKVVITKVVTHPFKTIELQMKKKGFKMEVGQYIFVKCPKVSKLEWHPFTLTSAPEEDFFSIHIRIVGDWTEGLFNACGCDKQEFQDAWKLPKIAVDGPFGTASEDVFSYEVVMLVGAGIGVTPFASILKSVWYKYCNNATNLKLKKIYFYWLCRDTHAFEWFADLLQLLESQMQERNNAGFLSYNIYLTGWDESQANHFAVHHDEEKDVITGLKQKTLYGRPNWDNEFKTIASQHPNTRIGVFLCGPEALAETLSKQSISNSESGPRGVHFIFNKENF

[19] = biological target: NADPH oxidase 4 (Homo sapiens) (UniProt Q9NPH5); assay: NOX4-dependent H2O2 signal modulators, primary screen, NOX inhibitor project, cell-based, HEK293-NOX4, tetracycline-induced, Amplex Red fluorescence (AID 1160); details: 45 min, higher = more signal, called active from +8 up or from −8 down
Chain of NADPH oxidase 4 (Homo sapiens) (Q9NPH5 whole entry, looked up): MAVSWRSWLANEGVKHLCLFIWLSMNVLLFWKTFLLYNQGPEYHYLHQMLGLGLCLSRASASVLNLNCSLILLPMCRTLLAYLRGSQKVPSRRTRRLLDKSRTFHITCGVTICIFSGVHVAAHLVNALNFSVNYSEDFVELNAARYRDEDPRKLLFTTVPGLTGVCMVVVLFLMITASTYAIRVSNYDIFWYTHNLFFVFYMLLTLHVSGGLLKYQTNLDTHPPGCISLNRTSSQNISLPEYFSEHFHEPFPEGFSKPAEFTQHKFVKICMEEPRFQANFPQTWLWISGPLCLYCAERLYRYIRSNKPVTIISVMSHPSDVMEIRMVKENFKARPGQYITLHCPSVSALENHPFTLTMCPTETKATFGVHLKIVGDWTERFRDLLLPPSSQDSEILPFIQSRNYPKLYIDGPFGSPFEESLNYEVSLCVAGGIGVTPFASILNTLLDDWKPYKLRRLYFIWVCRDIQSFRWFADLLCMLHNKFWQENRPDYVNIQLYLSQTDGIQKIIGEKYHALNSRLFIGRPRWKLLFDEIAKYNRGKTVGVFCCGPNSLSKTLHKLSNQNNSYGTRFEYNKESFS

[20] = biological target: NADPH oxidase 5 (Homo sapiens) (UniProt Q96PH1); assay: NOX5-dependent H2O2 signal modulators, primary screen, NOX inhibitor project, cell-based, HEK293-NOX5, Amplex Red fluorescence (AID 1161); details: HEK293-NOX5, ionomycin, 45 min, higher = more signal
Chain of NADPH oxidase 5 (Homo sapiens) (Q96PH1 whole entry, looked up): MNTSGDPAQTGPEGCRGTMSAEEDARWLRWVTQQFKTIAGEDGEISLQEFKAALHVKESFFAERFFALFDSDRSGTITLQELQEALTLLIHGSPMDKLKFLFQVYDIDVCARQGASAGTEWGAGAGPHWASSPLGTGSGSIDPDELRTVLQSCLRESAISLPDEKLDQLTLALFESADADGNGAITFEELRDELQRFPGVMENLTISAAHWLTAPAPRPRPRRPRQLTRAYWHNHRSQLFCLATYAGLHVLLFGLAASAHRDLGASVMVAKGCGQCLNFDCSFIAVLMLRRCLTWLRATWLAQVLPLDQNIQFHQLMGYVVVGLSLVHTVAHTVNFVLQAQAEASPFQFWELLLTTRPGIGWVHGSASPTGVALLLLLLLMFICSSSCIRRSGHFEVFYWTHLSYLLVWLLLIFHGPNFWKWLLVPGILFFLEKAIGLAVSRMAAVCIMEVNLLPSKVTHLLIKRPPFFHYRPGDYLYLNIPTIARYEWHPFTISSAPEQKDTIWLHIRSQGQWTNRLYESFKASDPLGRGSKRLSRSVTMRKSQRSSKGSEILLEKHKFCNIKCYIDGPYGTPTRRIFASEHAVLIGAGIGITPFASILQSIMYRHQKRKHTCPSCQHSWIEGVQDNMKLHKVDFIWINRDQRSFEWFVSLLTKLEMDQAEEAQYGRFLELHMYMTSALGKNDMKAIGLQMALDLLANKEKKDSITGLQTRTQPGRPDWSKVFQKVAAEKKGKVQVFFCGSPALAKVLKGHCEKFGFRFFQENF

| SMILES | composite z-score [1] | z-score [2] | z-score [3] | z-score [4] | z-score [5] | composite z-score [6] | composite z-score [7] | composite z-score (Torsin-1A (Homo sapiens) [8]) | composite z-score (Torsin-1A (Homo sapiens) [9]) | composite z-score [10] | z-score [11] | composite z-score [12] | z-score [13] | z-score [14] | z-score [15] | z-score [16] | z-score [17] | z-score [18] | z-score [19] | z-score [20] |
| --- | --- | --- | --- | --- | --- | --- | --- | --- | --- | --- | --- | --- | --- | --- | --- | --- | --- | --- | --- | --- |
| C=C(COC)/C(=C/C[C@@H](OC(C)=O)c1ccc(CO)o1)c1cnc2ccccc2c1 | 0.387 | -0.0797 (inactive) | -1.14 (inactive) | 0.159 (inactive) | -1.6 (inactive) | 1.3 | 0.147 | 0.797 | 0.73 | 2.1 | 0.876 (inactive) | 0.233 | 4.44 (inactive) | 0.759 (inactive) | 1.56 (inactive) | 0.307 (inactive) | 0.0933 | 0.299 (inactive) | -2.98 (inactive) | -1.25 |
| O=C1NC(=O)C2C1C=CC(C(O)Cc1ccccc1)N2Nc1ccc(Cl)cc1Cl (stereo not given) | -0.209 | -0.0389 (inactive) | -0.171 (inactive) | 0.44 (inactive) | 0.115 (inactive) | 0.889 | 0.0345 | -0.0973 | 1.12 | -0.546 | -0.78 (inactive) | 0.599 | 4.35 (inactive) | 0.953 (inactive) | 0.273 (inactive) | 1.15 (inactive) | -0.834 | -1.28 (inactive) | -5.02 (inactive) | -1.9 |
| C=CCOC(=O)[C@H]1[C@@H]2C(=O)O[C@@H](c3ccccc3)[C@@H](c3ccccc3)N2[C@@H](c2ccc(OCCOC(=O)[C@H]3C[C@H]4C(=O)N5CCC[C@H]5C(=O)N4[C@H]3c3ccc(O)cc3)cc2)[C@]12C(=O)Nc1ccc(I)cc12 | 1.61 | -2.04 (inactive) | 1.03 (inactive) | 0.0043 (inactive) | 0.803 (inactive) | 1.93 | 1.3 | 2.59 | 2.65 | 2.04 | 0.917 (inactive) | 1.99 | 0.234 (inactive) | -0.588 (inactive) | -1.27 (inactive) | -1.39 (inactive) | 0.555 | -1.32 (inactive) | -1.09 (inactive) | -0.351 |
| Cc1ccc(S[C@]2(C(=O)NCCN3CCOCC3)CC(=O)N(Cc3ccccc3)[C@@H]2c2ccc(CO)cc2I)cc1 | 0.0376 | -5.17 (inactive) | -0.779 (inactive) | -0.114 (inactive) | 1.8 (inactive) | -0.755 | -0.0719 | -1.46 | 0.59 | -0.685 | 0.434 (inactive) | 0.0752 | 8.54 (active) | 0.37 (inactive) | 1.13 (inactive) | -1.19 (inactive) | 2.42 | 1.99 (inactive) | -2.89 (inactive) | 0.422 |
| C#CCN(CC=C(C)C)[C@H](CO)c1ccccc1 | -0.0366 | -4.16 (inactive) | -0.215 (inactive) | -0.153 (inactive) | 0.979 (inactive) | 0.0089 | -0.0719 | 0.247 | 1.08 | 0.0568 | 0.0373 (inactive) | 0.213 | -0.214 (inactive) | -1.3 (inactive) | -0.717 (inactive) | -2.12 (inactive) | 1.22 | -0.0535 (inactive) | -0.102 (inactive) | -1.84 |
| CC(C)OC(=O)C=C1C[C@@H](c2ccccc2C(F)(F)F)O[C@@H](c2ccccc2C(F)(F)F)O1 | 0.0503 | -4.32 (inactive) | -0.0124 (inactive) | 0.0798 (inactive) | 1.22 (inactive) | 0.215 | -0.176 | 0.217 | 0.202 | 0.245 | -0.66 (inactive) | -0.0011 | 1.66 (inactive) | 1.55 (inactive) | 0.632 (inactive) | 0.659 (inactive) | -0.491 | 0.441 (inactive) | -0.64 (inactive) | -0.774 |
| COc1ccc([Si](C)(C)[C@@H]2[C@@H](CCO)O[C@]3(C(=O)N(Cc4ccc(N5C(=O)COc6ccccc65)cc4)c4ccccc43)[C@H]2C)cc1 | 0.44 | -7.31 (inactive) | -0.374 (inactive) | 0.804 (inactive) | 2.02 (inactive) | 0.636 | 0.0261 | 0.436 | 0.586 | 1.57 | -0.163 (inactive) | 0.165 | 3.9 (inactive) | 3.84 (inactive) | 0.746 (inactive) | 2.39 (inactive) | 0.866 | 0.506 (inactive) | 1.46 (inactive) | 1.38 |
| C=CCC(OC(C)=O)[C@@H]1[C@@H](N(Cc2ccc(-c3cccc(C(F)(F)F)c3)o2)C(=O)Cc2ccc(F)cc2)c2cc(OCCCO)ccc2N1C(=O)Cc1ccc(OC)cc1 (stereo not given in full) | -0.186 | -0.705 (inactive) | -1.63 (inactive) | 0.236 (inactive) | 0.239 (inactive) | -1.07 | -0.183 | -2.21 | -0.945 | 0.392 | 0.29 (inactive) | -0.191 | 2.58 (inactive) | -0.307 (inactive) | -0.876 (inactive) | -0.668 (inactive) | 0.317 | -2.17 (inactive) | 0.269 (inactive) | -0.0149 |
| COC(=O)[C@@]1(Cc2ccc(F)cc2)[C@H]2c3cc(C(=O)N(C)C)n(Cc4ccc(S(C)(=O)=O)cc4)c3C[C@H]2CN1C(=O)c1ccccc1 | 0.0577 | -0.845 (inactive) | -0.65 (inactive) | 0.766 (inactive) | -0.428 (inactive) | 1.02 | 0.266 | 0.33 | 0.0685 | -0.447 | -0.367 (inactive) | 0.277 | 1.32 (inactive) | 0.495 (inactive) | 1.01 (inactive) | 0.739 (inactive) | -0.594 | 0.713 (inactive) | 0.668 (inactive) | 0.274 |
